Consider 40 molecules from PubChem BioAssay (NCATS).

SMILES strings stand for the structures. Records with an inconclusive call do not appear. A number with no mark means an inactive call. The source made the active and inactive calls. Calls follow the shape of the dose curve; as a rule, active = well fitted cell-killing curve with a large enough effect; inconclusive = small, poorly fitted or top-dose-only effect, or effect the other way; inactive = no such curve, though single readings can be large or run the other way.
Potency is read from the fitted curve at half-maximal effect.

This assay can be described thus: Quantitative High-Throughput drug screen in 47 multiple myeloma cell lines against the NCATS MIPE library collection: XG6_PLB cell viability assay (AID 1919865). Also: nearly all actives have a fitted effect of over 40% in size. The conditions noted are these: XG6 myeloma viability, CellTiter-Glo ATP luminescence, 48 h; series mostly up to 45.8 µM; viability (% of control): at the top concentration. The source says: PI: Beverly A. Mock Ph.D.
Laboratory of Cancer Biology and Genetics,
Center for Cancer Research, National Cancer Institute,
National Institute of Health, Bethesda, Maryland
Drug resistance and disease progression are common in multiple myeloma (MM) patients, underscoring the need for new therapeutic combinations. […] We hypothesized that effective combinations would reduce MYC expression and enhance p16 activity. […] These preclinical data identify potentially useful drug combinations for evaluation in drug-resistant MM and reveal potential mechanisms of combined drug sensitivity.
Described herein is the primary MIPE qHTS used to cherrypick compounds. Validated compounds were then further tested for potential synergistic activiy.
[1] Peat TJ, Gaikwad SM, Dubois W, Gyabaah-Kessie N, Zhang S, Gorjifard S, Phyo Z, Andres M, Hughitt VK, Simpson RM, Miller MA, Girvin AT, Taylor A, Williams D, D'Antonio N, Zhang Y, Rajagopalan A, Flietner E, Wilson K, Zhang X, Shinn P, Klumpp-Thomas C, McKnight C, Itkin Z, Chen L, Kazandijian D, Zhang J, Michalowski AM, Simmons JK, Keats J, Thomas CJ, Mock BA. Drug combinations identified by high-throughput screening promote cell cycle transition and upregulate Smad pathways in myeloma. Cancer Lett. 2023 Aug 1;568:216284. doi: 10.1016/j.canlet.2023.216284. Epub 2023 Jun 24. PMID: 37356470; PMCID: PMC10408729.
SEQUENCE No. (e.g., 1, 2, 3, etc.); […] (e.g., Cells, Incubation, Reagent, etc.); VALUE and DESCRIPTION.
1; Cells; 5 uL; white, solid bottom 1536-well Greiner assay plate.
2; Compounds; 23 nL; Kalypsis pin tool (Wako USA) equipped with a 1536-well pin head to transfer to the assay plates.
3; Incubation; 48 hours; 37C incubation.
4; Reagent;5uL; CellTiter Glo (Promega).
5; Detector; 425V; Luminescence; Viewlux PerkinElmer.
NOTES (numbers refer to Sequence numbers above)
1. The cell-based screening methods employed in this study were like those previously published. Briefly, the corresponding myeloma cell lines were screened in 1,536-well plates with 500 cells, 5-uL per well for inhibition of cell viability (assessed by measuring ATP levels with CellTiterGlo).
2. NCATS MIPE 4.0 library of approved and investigational drugs were added using the Kalypsis pin tool. Wells treated with DMSO only for 100% viability and media only for 0% viability were used as controls.
3. The assay plates were covered and incubated for 48 hours in a 37C, 5% CO2 incubator with controlled humidity.
4. After 48 hours, CellTilter-GloTM luminescent substrate mix (Promega) reagent was added to the assay plate and plates we incubated for 5 min at room temperature.
5. Signal was measured as median relative luminescence units on a ViewLux (PerkinElmer) multiplate reader.
[1] Heske CM, Davis MI, Baumgart JT, Wilson K, Gormally MV, Chen L, Zhang X, Ceribelli M, Duveau DY, Guha R, Ferrer M, Arnaldez FI, Ji J, Tran HL, Zhang Y, Mendoza A, Helman LJ, Thomas CJ. Matrix Screen Identifies Synergistic Combination of PARP Inhibitors and Nicotinamide Phosphoribosyltransferase (NAMPT) Inhibitors in Ewing Sarcoma. Clin Cancer Res. 2017 Dec 1;23(23):7301-7311. doi: 10.1158/1078-0432.CCR-17-1121. Epub 2017 Sep 12. PMID: 28899971; PMCID: PMC6636827.
(In ATP-based viability assays light output follows the ATP content of the culture.)
For `COc1cc2nccc(Oc3ccc(NC(=O)C4(C(=O)Nc5ccc(F)cc5)CC4)cc3)c2cc1OC`, the Potency is 0.743 µM (active).
As for `CC(C)c1ccccc1Cc1cc(C(=O)Nc2ccc(S(=O)(=O)c3ccccc3C(C)(C)C)cc2)c(O)c(O)c1O`, the Potency was 7.43 µM (active).
For `COc1ccc2c(OCc3nnc4ccc(-c5ccccc5)nn34)ccnc2c1`, the Potency was 0.469 µM (active).
Same read-out and setting: with `O=C(c1ccc(Nc2nccc(-c3cc4ccccc4s3)n2)cc1)N1CCC(N2CCCC2)CC1` the figure was 1.87 µM (active); with `COc1cc2c(Oc3ccc(-c4cnc(Nc5ccc(F)cc5)n(C)c4=O)cc3F)ccnc2cc1OCCCN1CCOCC1`, 3.32 µM (active); with `CCOc1cc2ncc(C#N)c(Nc3ccc(F)c(Cl)c3)c2cc1NC(=O)C=CCN(C)C`, 2.64 µM (active).
Take `CC=C1NC(=O)[C@H]2CSSCCC=C[C@H](CC(=O)N[C@H](C(C)C)C(=O)N2)OC(=O)[C@H](C(C)C)NC1=O`: the Potency was 0.0235 µM (active).
As for `C[C@]1(CO)CN(c2cc(C(=O)Nc3ccc4c(c3)-c3c(c(C(N)=O)nn3-c3ccc(F)cc3)CC4)c(Cl)cn2)C[C@@]1(C)CO`, the Potency was 4.18 µM (active).
For the molecule `CCOc1ccccc1OCCNC(C)Cc1ccc(OC)c(S(N)(=O)=O)c1` (stereo not given), the “viability (% of control)” value is 92.6%.
Take `Cc1cccc(C=NNc2cc(N3CCOCC3)nc(OCCc3ccccn3)n2)c1`: the Potency was 16.6 µM (active).
Consider `Cc1ccc(CN2CCNCC2)cc1NC(=O)CNc1ccc(F)c(F)c1`, for which the “viability (% of control)” value is 113%.
Regarding `COc1cc2ncn(-c3cc(OCc4ccccc4C(F)(F)F)c(C(N)=O)s3)c2cc1OC`, the Potency is 1.66 µM (active).
As for `COC(=O)Nc1ccc(-c2nc(N3CCOCC3)c3cnn(C4CCN(Cc5cccnc5)CC4)c3n2)cc1`, the Potency is 0.0118 µM (active).
As for `COc1ccc(-n2nc(C(N)=O)c3c2C(=O)N(c2ccc(N4CCCCC4=O)cc2)CC3)cc1`, the “viability (% of control)” value is 108%.
`C=CC(=O)Nc1cccc(Oc2nc(Nc3ccc(N4CCN(C)CC4)cc3)ncc2Cl)c1`: the Potency was 1.18 µM (active).
`CC1COC2(CCN(c3nc(=O)c4cc(C(F)(F)F)cc([N+](=O)[O-])c4s3)CC2)O1` (stereo not given): the “viability (% of control)” value is 110%.
Regarding `Cc1ccc2nc(NC(=O)CSc3nc4c(c(=O)n3-c3ccccc3)SCC4)sc2c1`, the Potency was 14.8 µM (active).
Regarding `COC(=O)C1=C(C)NC(C)=C(C(=O)OCCN2CCN(C(c3ccccc3)c3ccccc3)CC2)C1c1cccc([N+](=O)[O-])c1` (stereo not given), the Potency is 2.64 µM (active).
As for `Nc1cc(C(F)(F)F)c(-c2cc(N3CCOCC3)nc(N3CCOCC3)n2)cn1`, the Potency is 0.662 µM (active).
Regarding `COCCn1c2c([n+](Cc3cnccn3)c1C)C(=O)c1ccccc1C2=O`, the Potency is 0.0209 µM (active).
Take `O=c1c2ccccc2nc2n1CCc1c-2[nH]c2ccccc12`: the “viability (% of control)” value was 98.6%.
On to `Clc1cccc(-c2nnnn2Cc2cccnc2)c1Cl`, for which the Potency was 16.6 µM (active).
For `CC1(O)CC(c2nc(-c3ccc4ccc(-c5ccccc5)nc4c3)c3c(N)nccn23)C1` (stereo not given), the Potency was 5.26 µM (active).
Consider `Cc1cnc(-c2cnc(NCCNc3ccc(C#N)cn3)nc2-c2ccc(Cl)cc2Cl)[nH]1`, for which the Potency is 6.62 µM (active).
Take `COCCOc1ccc2c(c1)ncn2-c1ccc2cccc(N3CCC(N)CC3)c2n1`: the Potency is 0.372 µM (active).
As to `COC(=O)c1ccc2c(C(=Nc3ccc(N(C)C(=O)CN4CCN(C)CC4)cc3)c3ccccc3)c(O)[nH]c2c1`, the Potency was 0.0469 µM (active).
In the case of `CCCCc1nc2cc(C=CC(=O)NO)ccc2n1CCN(CC)CC`, the Potency is 4.69 µM (active).
For `NC(=O)c1c(OCc2c(F)cc(Br)cc2F)nsc1NC(=O)NCCCCN1CCCC1`, the Potency was 7.43 µM (active).
Take `COC(=O)Nc1nc2ccc(C(=O)c3ccc(F)cc3)cc2[nH]1`: the Potency was 0.469 µM (active).
On to `CC(C)[C@H](C(=O)Nc1ccc(C(=O)NO)cc1)c1ccccc1`, for which the Potency is 2.35 µM (active).
For the molecule `CC(C)=CCCC(C)=CCCC(C)=CCSc1ccccc1C(=O)O`, the Potency is 4.18 µM (active).
For `O=C(CCCCCCC(=O)Nc1ccc([C@H]2O[C@@H](CSc3nc(-c4ccccc4)c(-c4ccccc4)o3)C[C@@H](c3ccc(CO)cc3)O2)cc1)NO`, the Potency was 14.8 µM (active).
Same read-out and setting: with `CNC(=O)c1cc(Oc2ccc(NC(=O)Nc3cc(C(C)(C)C)nn3-c3ccc4ncccc4c3)c(F)c2)ccn1` the figure was 7.43 µM (active); with `CCCCN1CCC(CNC(=O)c2c3n(c4ccccc24)CCCO3)CC1`, 0.833 µM (active).
With `COc1cc(C(C)C)c2c(c1)S(=O)(=O)N(COc1cc(=O)n3cccc(OCCN4CCCCC4)c3n1)C2=O`, the Potency is 0.833 µM (active).
Turning to `Cc1cc(Nc2ncnc3ccc(-c4ccc(CNCCS(C)(=O)=O)o4)cc23)ccc1Oc1ccn2ncnc2c1`, the Potency is 1.66 µM (active).
`CC(=O)OCC(=O)[C@@]1(O)[C@H](C)C[C@H]2[C@@H]3C=C(C)C4=Cc5c(cnn5-c5ccccc5)C[C@]4(C)[C@@H]3[C@@H](O)C[C@@]21C`: the Potency is 4.18 µM (active).
With `NC1(Cc2ccc(Cl)cc2)CCN(c2ncnc3[nH]ccc23)CC1`, the Potency was 13.2 µM (active).
On the same count and under the same terms, with `CNC(=O)c1ccccc1Nc1nc(Nc2ccc(N3CCOCC3)cc2OC)ncc1Cl` the figure was 5.9 µM (active); with `COc1cc(-c2nn(C3CCC(N4CCN(C(C)=O)CC4)CC3)c3ncnc(N)c23)ccc1NC(=O)c1cc2ccccc2n1C` (stereo not given), 1.66 µM (active).
